# Where “and” joins values, the source holds several entries; their conditions need not be identical. Equal entries are not always repeated. The panel holds about 83,000 compounds, 20% with a hit somewhere; the sample as a whole holds those more often.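 48-hour exposure, single concentration, 96-well plates; percent growth endpoint where 0 means no net growth. Active: below 10.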 Calls of active or inactive are those of the source.
# System: COLO 205 colon
# Test: NCI-60 one-dose screen, 48 h (100 = growth as untreated, 0 = no growth, -100 = all killed)
# Conditions: 10 µM unless noted
row,SMILES,growth
1,O=C(OCc1ccccc1)c1ccccc1,101% (inactive)
2,COc1ccc(CCl)c(C)c1OC,109% (inactive)
3,Nc1c(S(=O)(=O)O)cc(Br)c2c1C(=O)c1ccccc1C2=O,97.5% (inactive) and 106% (inactive)
4,CC1CC(O)CC(C)(C)C1.CC1CC(O)CC(C)(C)C1.CC1CC(O)CC(C)(C)C1.CC1CC(O)CC(C)(C)C1.[Ti] (stereo not drawn),108% (inactive)
5,CC(=O)Oc1ccc(C(c2ccc(OC(C)=O)cc2)c2ccccn2)cc1,24% (inactive) and 17.9% (inactive)
6,CC(C)=NOC(C)C(=O)O (stereo not drawn),111% (inactive)
7,CCNCc1ccccc1,107% (inactive)
8,Oc1cccnc1CN1CCOCC1,102% (inactive) and 110% (inactive)
9,O=C1C2=C(Nc3cc(Cl)ccc3N2)OC1c1c[nH]c2ccc(COc3ccccc3)cc12 (stereo not drawn),111% (inactive)
10,CCOC(=O)C1=C(C)NC(C)=C(C(=O)OCC)C1,126% (inactive) and 96.4% (inactive)
11,CC(C)(C)C1CCC(=NO)CC1 (stereo not drawn),117% (inactive)
12,O=C1c2ccccc2CN1c1ccccc1,105% (inactive)
13,COc1cc2oc3cc(=O)cc4oc(-c5ccccc5)cc(c2c2c1CCC(c1ccccc1)O2)c43 (stereo not drawn),98.5% (inactive)
14,CCOC(=O)c1ccc(N2C(=O)C(Cl)(c3ccccc3)C2c2ccco2)cc1 (stereo not drawn),96.7% (inactive)
15,Cc1cc(NC(=O)NC(=O)c2ccccc2N(C)C)ccc1Oc1ncc(Br)cn1,14.2% (inactive)
16,CCc1ccc(OC(=O)CCl)cc1,111% (inactive)
17,CCNC1=CC(=O)c2ncccc2C1=O,-62.5% (active)
18,O=C(O)Cc1cc(=O)[nH]n(-c2ccccc2)c1=O,110% (inactive)
